Screening results from PubChem BioAssay.
Sampled rows, rich in hits. Any-hit rate of the full collection: about 19%.
HT1080 IDH1KD tx = HT-1080 IDH1 knockdown cell toxicity (counter line); HT-1080 IDH1 knockdown viability, ATP luminescence, 48 h; AID 686971; Potency, µM (titrated, usually from 46.1 µM), most hits filed as cytotoxic; hit rate 2% among 360,000
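Knockdown cells (IDH1KD HT-1080) received compounds 2 h after plating at 750 cells/well and were kept 48 h at 37 °C in 5% FBS RPMI. A CellTiter-Glo luminescence read gave % activity for curve fitting.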
KB-3-1 cytotox = KB-3-1 parental cell cytotoxicity. KB-3-1 viability, CellTiter-Glo ATP luminescence, 72 h. Potency, µM (highest dose often 46.1 µM), hits mostly cytotoxic. hit rate 1.4% among 400,000. AID 1347075; note: nearly all actives have a fitted effect of over 60% in size
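Using CellTiter-Glo luminescence, growth of non-resistant KB-3-1 adenocarcinoma cells is assessed 72 h after pin-tool compound addition at 37 °C. Normalized responses across the concentration series yield fitted curves.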
DT40 TDP1 no CPT = qHTS for Inhibitors of human tyrosyl-DNA phosphodiesterase 1 (TDP1): qHTS in cells in absence of CPT. DT40 Tdp1-/- hTDP1 cells, no CPT, ATP luminescence, 48 h. Potency, µM (doses to about 46.2 µM), usual class: inhibitors. hit rate 15% among 420,000; note: nearly all actives have a fitted effect of over 55% in size
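Compound effects on proliferation are scored in DT40 Tdp1-/-;hTDP1 cells in the absence of CPT. ATP levels (CellTiter-Glo luminescence) are recorded after a ≥48 hr, 37 °C incubation.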
KB-V1 MDR tox = KB-V1 MDR subline cytotoxicity | KB-V1 MDR cells viability, CellTiter-Glo, 72 h | Potency, µM (top dose mostly 46.1 µM), usual class: cytotoxic | hit rate 3.4% among 400,000 | AID 1347076; note: nearly all actives have a fitted effect of over 60% in size
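Cytotoxicity toward P-gp-expressing KB-V1 cells was determined as loss of CellTiter-Glo luminescence after 72 h at 37 degrees C. Compounds were tested in quantitative HTS format across a concentration range, with curves fitted to normalized data.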
TDP1 cell CPT = DT40-hTDP1 cell growth loss with CPT. hit rate 12% among 420,000. Potency, µM (doses to about 46.2 µM), actives largely listed as inhibitors. chicken DT40 Tdp1-/-;hTDP1 cells + 20 nM CPT, ATP luminescence, 48 h; note: nearly all actives have a fitted effect of over 55% in size
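Chicken DT40 Tdp1-/- cells stably complemented with human TDP1 were seeded at 400 cells/well in medium containing 20 nM camptothecin, exposed to pin-transferred compounds, and grown at 37 °C for at least 48 hr. Viability was read as ATP luminescence.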
HT1080-NT tox = kills 2HG-producing HT-1080-NT fibrosarcoma cells; HT-1080-NT fibrosarcoma viability, CellTiter-Glo ATP luminescence, 48 h; Potency, µM (top dose mostly 46.1 µM), actives largely listed as cytotoxic; hit rate 1.6% among 360,000;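 note: NT is the 2HG producing partner of a matched IDH1 knockdown line; nearly all actives have a fitted effect of over 55% in size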
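HT-1080-NT fibrosarcoma cells (2HG-overproducing), 750 cells/well in RPMI with 5% FBS, dosed after 2 h and incubated 48 h at 37C. CellTiter-Glo luminescence normalized to DMSO and no-cell wells; concentration-response curves fitted and classed.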
A number is an active result; n = inactive; u = inconclusive; x = no result given. Calls come from the whole dose curve; as a rule, active = well fitted curve in the direction sought with a large enough effect; inconclusive = small, poorly fitted or top-dose-only effect, or another doubt; inactive = no such curve, though single readings can be large; an effect the other way counts as inactive or inconclusive.

SMILES	HT1080 IDH1KD tx	KB-3-1 cytotox	DT40 TDP1 no CPT	KB-V1 MDR tox	TDP1 cell CPT	HT1080-NT tox
Cn1nccc1C(=O)N/N=C/c1c(O)ccc2ccccc12	u	7.3µM	3.3µM	u	4.6µM	u
COC(=O)c1cc(OC)c(OC)cc1NC(=O)Cc1ccccc1[N+](=O)[O-]	u	n	n	2.3µM	u	n
CCOc1ccc(NC(=O)COC(=O)CC2CC3CCC2C3)cc1 (stereo not given)	n	n	n	n	n	n
O=C(Nc1cccnc1)C1Cc2c(-c3cccc(F)c3)ccnc2O1 (stereo not given)	n	n	u	n	u	n
Cc1ccc(-c2cc(C(F)F)n3ncc(C(=O)Nc4c(C)nn(Cc5c(Cl)cccc5Cl)c4C)c3n2)cc1	n	n	15µM	n	10µM	n
CC(C)c1ccc(C2(C)NC(=O)N(CC(=O)NCC3COc4ccccc4O3)C2=O)cc1 (stereo not given)	n	n	u	16µM	u	n
Cc1ccc(S(=O)(=O)NCCCNC(=O)c2ccccc2)cc1	n	n	n	18.4µM	n	n
C/C(=N\NC(=O)c1cccnc1)c1ccccc1	n	n	n	n	n	n
COc1ccc(CCNC(=O)c2ccc(Cl)cc2)cc1OC	n	n	u	u	n	n
COc1cccc(CN=c2c([N+](=O)[O-])nn(-c3ccccc3C)n2O)c1	n	n	u	u	23µM	n
CCOc1ccc(N(CC)S(=O)(=O)N2CCCC(C(=O)Nc3cc(Cl)ccc3C)C2)cc1 (stereo not given)	x	n	16.4µM	n	20.6µM	x
CC(C)C[C@H]1COc2cccc(N3CCN(Cc4ccccc4F)CC3)c2S(=O)(=O)N1	n	n	18µM	n	u	u
CCOc1cc(/C=N/Nc2nnc(C)n2N)ccc1OC(C)=O	20.6µM	n	16.4µM	n	u	16.4µM
CCn1c(=O)cc(OCC(=O)N2CCN(c3ccc(F)cc3)CC2)c2ccccc21	n	n	14.6µM	n	23.1µM	n
O=C1CCCC2=C1C(c1ccco1)Nc1ccc3ccccc3c12 (stereo not given)	u	n	18.4µM	20.6µM	20.6µM	n
Cc1ccc(C2CC(C(F)F)n3ncc(C(=O)Nc4c(C)nn(Cc5c(F)cccc5Cl)c4C)c3N2)cc1 (stereo not given)	n	n	18µM	n	u	n
CC1=CC2=NC(=O)/C(=C\c3cc(C)n(-c4cccc(Cl)c4)c3C)C(=N)N2O1	n	n	9.2µM	n	u	n
CC(C)C[C@H]1CN(CCCC[C@H]2CNC(=O)C(=O)N2CCc2ccc(O)cc2)C(=O)C(=O)N1Cc1ccccc1	n	n	n	n	n	n
O=C(OCc1cc(=O)n2cc(Br)ccc2n1)C1COc2ccccc2O1 (stereo not given)	n	n	n	n	n	n
Cc1ccc(NC2=C(Cl)C(=O)OC2OC(=O)c2ccco2)c(C)c1 (stereo not given)	n	n	n	n	u	n
CC(=O)Nc1ccc(C(=O)CSc2nnc(-c3ccccc3F)n2CCc2ccccc2)cc1	n	n	13µM	n	u	n
Cc1cc(=O)[nH]c(SCC(=O)Nc2cccc(C(F)(F)F)c2)n1	n	n	u	n	u	n
COc1cc(NC(=O)COC(=O)CO/N=C(\C)c2ccc3c(c2)OCO3)cc(OC)c1	n	n	n	u	n	n
CC12CCC3c4ccc(O)cc4CCC3C1CC(=NO)C2O (stereo not given)	n	n	u	n	n	n
Cc1ccc(Cn2c(CCNc3nc(-c4ccc(C)cc4)cs3)nc3cc(C(=O)NCCCO)ccc32)cc1	n	n	15µM	n	21µM	n
SMILES	HT1080 IDH1KD tx	KB-3-1 cytotox	DT40 TDP1 no CPT	KB-V1 MDR tox	TDP1 cell CPT	HT1080-NT tox
CNC(=O)C1(c2ccccc2)CCCCC1	n	n	n	n	n	n
Cc1ccc(C)c2c1[nH]c1ccccc12	n	n	n	n	n	n
CN1C(=O)CS/C1=N\NC(=O)COc1cccc2cccnc12	n	n	n	n	n	n
COc1ccccc1CN1CCN(Cc2nc(-c3ccc(C)cc3)oc2C)CC1	n	n	u	n	21µM	n
O=[N+]([O-])c1ccc(/C=N/NC(=S)Nc2ccccc2F)o1	n	n	u	n	n	n
Cc1ccc(NC(=O)C2CCCN(S(=O)(=O)c3ccc4c(c3)oc(=O)n4C)C2)cc1Cl (stereo not given)	x	n	u	n	u	x
CCc1nn2c(=O)cc(COC(=O)c3ccc(NC(=O)c4cccs4)cc3)nc2s1	x	x	6.5µM	x	6.5µM	x
CCOC(=O)c1c(C)[nH]c(C2=NNC(=Nc3ccccc3OC)SC2)c1C	u	18µM	18µM	u	u	u
COc1ccc(NC(=O)c2cc(-c3ccccc3Cl)on2)cc1OC	n	n	n	n	n	u
CC(C)CNC(=O)N1c2ccccc2Sc2ccccc21	n	n	u	u	n	n
CCOc1cc(CNCC(O)c2ccccc2)cc(Cl)c1OC (stereo not given)	n	n	n	n	u	n
CCN(CC)CCCNC(=O)c1cc(-c2ccc(Cl)cc2)on1	u	n	23µM	n	u	u
CCCCCCNC(=O)Nc1nnc(-c2ccncc2)s1	x	u	x	n	x	x
CC(=O)Nc1cc(C(=O)OC(C(=O)c2ccccc2)c2ccccc2)ccc1C (stereo not given)	n	n	n	16µM	n	n
Cc1c([N+](=O)[O-])cc(C(=O)Oc2cccc(C(=S)N3CCOCC3)c2)cc1[N+](=O)[O-]	n	n	n	n	n	n
COc1ccc(CN2CCN(Cc3c[nH]c4ccccc34)CC2CCO)cc1C (stereo not given)	n	n	9.2µM	n	6.5µM	n
Cc1ccc(-c2csc3ncnc(N4CCc5ccccc5C4)c23)cc1	n	n	21µM	u	u	n
Cc1cc(C(=O)COc2cccnc2[N+](=O)[O-])c(C)n1-c1ccccc1F	n	n	9.2µM	n	18µM	n
O=C(Nc1ncccn1)c1cc([N+](=O)[O-])cc([N+](=O)[O-])c1	n	n	n	n	n	n
Cc1cn([C@H]2C[C@H](O)[C@@H](CO)O2)c(=O)[nH]c1=O	x	x	n	x	n	x
COc1ccccc1N(C(=O)c1csnn1)C(C(=O)NC1CCCC1)c1ccccc1 (stereo not given)	n	n	n	u	n	n
COCCN(C(=O)c1sc2ccccc2c1Cl)c1c(N)n(CC(C)C)c(=O)[nH]c1=O	n	n	n	n	n	n
Cc1ccc(N2CCN(C(=O)c3cc4cc5ccc(C)cc5nc4s3)CC2C)cc1 (stereo not given)	x	n	n	n	n	x
